Shown are actives, neighbours in structure and some others; about 21% of the full set was active somewhere.
Pf growth 48h = P. falciparum growth inhibition at 48 hours (one generation). Potency, µM (top dose mostly 28.7 µM), for the others: at the top dose activity change, negative = inhibition, actives largely listed as inhibitors. P. falciparum luciferase growth in erythrocytes, 48 h. 310,000 compounds, 5.9% hits; further: potency means the concentration at half of the fitted maximal effect; on the % scale 0 is the no-effect control and ±100 the full control effect
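Here the parasites carry a stable luciferase gene and grow inside erythrocytes in Albumax-based RPMI medium with compound for one erythrocytic cycle. Activity is scored as loss of luminescent signal.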
HCV inh = inhibitors of hepatitis C virus infection. Huh7.5.1 HCVcc-Cre infection, luciferase reporter, 44 h. Potency, µM (series often up to 41.8 µM), for inactives: top-dose activity change, negative = inhibition, most hits filed as inhibitors. 340,000 compounds, 3.4% hits; further: potency means the concentration at half of the fitted maximal effect; on the % scale 0 is the no-effect control and ±100 the full control effect
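A cell-based infection assay in which seeded cells (1,000 per well) receive test compound after 4 h, are inoculated with HCVcc-Cre at approximately 0.5 moi, and are incubated 44 h before luminescence detection.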
Shiga inhibitor = blocks Shiga toxin action in Vero cells | Vero cells, Shiga toxin protein synthesis inhibition reporter | inhibition, % at 38.7 µM | 290,000 compounds, 9.2% hits | AID 2315; in the data active means inhibition mostly above about 28%, no sharp cut-off; inactive means mostly below about 43%; further: 0% is about no effect
HCMV antiviral = human cytomegalovirus inhibition. HFF cells, HCMV-luciferase reporter, 72 h; stronger effect = lower value. activity change, negative = inhibition, % at 57.5 µM. 410,000 compounds, 4.5% hits. AID 1259415; in the data active means activity change below about -60%; inconclusive means no clear call, values can overlap the other calls; inactive means above about -39%; further: on the % scale 0 is the no-effect control and ±100 the full control effect
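Compounds were evaluated in HFFs infected with an HCMV luciferase reporter virus (MOI 1 PFU/cell). Luciferase in lysates collected 72 h post infection served as the replication measure.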
Cycloheximide cs = affects cycloheximide protein synthesis inhibition readout, counter-screen | cell reporter, cycloheximide protein synthesis inhibition counterscreen | max response, % | 300,000 compounds, 12% hits; in the data active means max response mostly above about 13%, no sharp cut-off; inactive means mostly below about 14%; further: read at 38.3 µM for the half of the compounds with a filed dose; 0% is about no effect
Pf growth 96h = P. falciparum growth inhibition at 96 hours. P. falciparum luciferase reporter growth, 96 h. Potency, µM (series often up to 28.7 µM), for the others: top-dose activity change, negative = inhibition, hits mostly inhibitors. 320,000 compounds, 6.9% hits; further: potency means the concentration at half of the fitted maximal effect; on the % scale 0 is the no-effect control and ±100 the full control effect
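Compounds incubated with erythrocytes infected by luciferase-expressing P. falciparum (2% hematocrit, 0.05% parasitemia final) for 96 hours, 37 C in 5% CO2. Growth inhibition scored as decreased luciferase luminescence.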
The depositor's hits bear a star; i = inactive; ? = inconclusive; · = no result given. Unless noted, the call rests on the fitted dose curve; in most records, active means well fitted inhibition curve with a large enough effect; inconclusive means small, poorly fitted or top-dose-only effect, or another doubt; inactive means no such curve, though single readings can be large or run the other way.

SMILES	Pf growth 48h	HCV inh	Shiga inhibitor	HCMV antiviral	Cycloheximide cs	Pf growth 96h
CCOC(=O)c1cnc2ccccc2c1Nc1ccc(C(=O)O)cc1	?	-10%	-6	-3	12	?
CCOc1ccc(-c2nnc(SCC(=O)NC3CCCC3)nc2-c2ccc(OCC)c(OC)c2)cc1OC	·	·	·	17	·	·
Cc1ccccc1-n1c(SCC(=O)N/N=C/C=C/c2ccccc2[N+](=O)[O-])nc2ccccc2c1=O	?	?	-9	?	-3	?
Cc1cc(SCC(=O)NC2CCCC2)nc2ccccc12	13%	5%	18	-24	-3	1%
Cc1cn(C2CC(O)C(O)C(CO)O2)c(=O)[nH]c1=O (stereo not drawn)	·	·	·	-11	·	·
COc1ccc(N=Nc2nc3ccc(Br)cc3n2C)cc1	?	-20%	70*	161	40*	0%
COc1ccccc1/C=C/C(=O)NC(=S)NC(C)C	12%	-13%	57*	-31	17*	?
CC(C)CCOP(=O)(c1ccc(N(C)C)cc1)C(O)c1c(Cl)cccc1Cl (stereo not drawn)	10µM*	2%	-8	?	0	12µM*
Cc1nnc(SCC(=O)Nc2nc3ccccc3s2)n(N)c1=O	-7%	2%	-3	34	-2	50%
CCOC(=O)C1=C(C)OC(N)=C(C#N)C1c1cc2c(cc1Br)OCO2 (stereo not drawn)	-3%	12%	-15	0	6	50%
O=C(C1=C[C@H](c2ccc(C(F)(F)F)cc2)C[C@H](OCc2ccc(CO)cc2)O1)N1CCN(Cc2ccc3c(c2)OCO3)CC1	?	10µM*	27	-18	-1	3.7µM*
Brc1ccc(CN2C3=NCCCN3c3ccccc32)cc1	12µM*	?	-13	?	-7	131%
Cc1ccc(-n2cnc(N)c2C(=O)c2cccc([N+](=O)[O-])c2)cc1	50%	11%	-16	-37	1	-5%
N#Cc1ccc(-c2ccc(C3Nc4ccccc4C(=O)N3O)o2)cc1 (stereo not drawn)	?	·	·	12	·	?
CC(=O)c1cc2c(cc1NC(=O)Cc1ccsc1)OCO2	-6%	5.6µM*	·	44	·	-8%
O=S(=O)(c1ccccc1)N1CCN(CC2CC3C=CC2C3)CC1 (stereo not drawn)	-7%	15%	-7	-102*	-3	7%
N#Cc1c(-c2ccco2)c2c([nH]c1=S)CCCC2	-10%	-29%	-4	4	2	10µM*
COc1ccc(CSCC(=O)N/N=C/c2ccccc2O)cc1	?	8.9µM*	-11	-14	-2	-14%
CC(NC(=O)OC(C)(C)C)C(=O)NC(CCC(=O)OCc1ccccc1)C(N)=O (stereo not drawn)	-2%	4%	-5	-37	3	-22%
CCOc1cc(C)c(-c2onc(C(F)(F)F)c2-c2csc(C)n2)c(O)c1	1.7µM*	?	12	?	-5	1.9µM*
CC[n+]1c(/C=C/N(C)c2ccccc2)sc2ccc(Cl)cc21	0.1µM*	?	2	-97*	-2	0.13µM*
Cc1ccc(-n2c(SCC(=O)c3c(N)n(C4CC4)c(=O)[nH]c3=O)nnc2N2CCOCC2)cc1	10µM*	-4%	·	3	·	?
Oc1ccc(CCNc2c3ccccc3nc3ccccc23)cc1O	13µM*	-28%	·	-100*	12	3.3µM*
Cc1cccc(C)c1OCC(O)CNC(C)c1ccccc1 (stereo not drawn)	?	13µM*	-6	-36	-2	?
COc1ccc(CCc2ccnc3ccccc23)cc1	·	-17%	·	?	·	·
SMILES	Pf growth 48h	HCV inh	Shiga inhibitor	HCMV antiviral	Cycloheximide cs	Pf growth 96h
Cc1cccc(C)c1NC(=O)CSc1nnc(-c2ccncc2)n1Cc1ccco1	·	8%	-20	-27	-4	13%
CCCCCCNC(=O)N[C@H](C(=O)NCCC[C@H]1CN2C(=NC[C@H]2C)N1CCC(c1ccccc1)c1ccccc1)C(C)O (stereo partly drawn)	9.3µM*	·	-8	·	-6	2.9µM*
CC(=O)OCC(=O)Nc1ccc(N=Nc2ccccc2)cc1	118%	10%	76	118	38*	i
Cc1cscc1-c1cc2nc(NCCCN(C)C)n(C)c(=O)c2s1	·	·	·	43	·	·
Nc1ccc2nc(-c3ccc(N)c(Cl)c3)[nH]c2c1	?	?	77*	5	25*	·
COC(=O)c1ccc(C)cc1	·	15%	·	-14	·	·
COc1cccc(CN=c2c([N+](=O)[O-])nn(-c3ccccc3C)n2O)c1	-28%	17%	33	-36	2	?
COc1cccc(/C=C/C(=O)N2CCN(c3ccccn3)CC2)c1	1%	-2%	19	-11	19	5%
Cn1cc(/C=N/NC(=O)c2cccc([N+](=O)[O-])c2)c2ccccc21	64%	10µM*	-9	-22	-2	3%
Cc1cc(C)cc(N2C(=O)C=CC2=O)c1	·	?	·	-19	·	·
COc1ccc(N(CC(=O)Nc2ccc(C)cc2)S(=O)(=O)c2c(C)noc2C)cc1	-4%	10%	-3	-25	1	?
CCC(C)(C)n1nnnc1C(c1ccc2ncccc2c1)N1CCN(c2nc3ccccc3s2)CC1 (stereo not drawn)	5.2µM*	?	11	?	11	-9%
Cc1cccc(-c2nc3c(cnn3-c3ccccc3)c(=O)n2-c2cccc(Cl)c2)c1	·	·	·	-25	·	·
O=C(Nc1ccc(N2CCN(C(=O)c3cccs3)CC2)c(Cl)c1)c1cccnc1	?	?	20	-25	1	155%
COc1ccccc1C(=O)Nc1ccc2c(c1)OCCO2	318%	4%	85*	265	41*	?
O=C(/C=C/c1ccccc1)Nc1ncn[nH]1	3%	?	29	8	26*	-5%
Cc1[nH]c(C(=O)N/N=C/c2ccc(C(=O)O)cc2)c(C)c1C(=O)N/N=C/c1ccc(C(=O)O)cc1	0%	-14%	-13	-6	-3	60%
CCc1c(C)[nH]n(-c2nc(-c3cccc([N+](=O)[O-])c3)cs2)c1=O	-4%	12%	23*	-28	22*	8%
Cc1c(C(=O)/C=C/N(C)C)nnn1-c1ccc(F)c(Cl)c1	46%	-18%	76*	16	33*	32%
Cc1ccc2nsnc2c1NC(=S)NC(=O)c1ccco1	30%	3%	-15	3	-2	-73%
CCc1nc(SCc2cc(=O)c3cc(F)ccc3[nH]2)n[nH]1	·	·	·	3	·	·
COc1ccc(S(=O)(=O)N2CCCCC2)cc1NC(=O)Cc1ccc(Br)cc1	·	-28%	·	-1	·	·
